# Bioassay records (PubChem BioAssay)
# Only some compounds are listed: those with a hit (about 31% of all), similar ones and a draw of the others.
# CYP2C19 activ: increases human CYP2C19 enzyme activity; P33261; recombinant CYP2C19, luciferin-H EGE luminescence; stronger effect = higher value; 0 = fully inhibited enzyme, 1 = untreated enzyme; activation factor at 5 µM; 96,000 tested, under 10 active;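 active means activation factor of at least 2 at 5 µM in the primary screen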;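 further: 0 = wells with 2.5 mM tranylcypromine and 1 = vehicle-only wells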
# CYP2C19 inh: human CYP2C19 inhibition | inhibition, % at 5 µM | CYP2C19 Supersomes, luciferin-H EGE luminescence, 30 min | P33261 | 96,000 tested, 21% active;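 active means CYP2C19 inhibition above a set limit at 5 µM in the primary screen, cut at about 50% in these data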;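 further: plate controls were negative control wells for no effect and 2.5 mM tranylcypromine positive control for full effect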
# PLAP act: human PLAP activation. purified PLAP enzyme, luminescent substrate read-out; stronger effect = higher value. activation fold at 20 µM. 96,000 tested, 1.2% active. AID 696; in the data active means activation fold above about 2
# CYP2C9 inhib: blocks human cytochrome P450 2C9; CYP2C9 Supersomes, luciferin-H conversion, luminescence; inhibition, % at 5 µM; 96,000 tested, 20% active; AID 777;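 active means blocking of liver enzyme CYP2C9 beyond about 50% at 5 µM, limit read from the data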
# Target sequence (P11712 whole entry, looked up): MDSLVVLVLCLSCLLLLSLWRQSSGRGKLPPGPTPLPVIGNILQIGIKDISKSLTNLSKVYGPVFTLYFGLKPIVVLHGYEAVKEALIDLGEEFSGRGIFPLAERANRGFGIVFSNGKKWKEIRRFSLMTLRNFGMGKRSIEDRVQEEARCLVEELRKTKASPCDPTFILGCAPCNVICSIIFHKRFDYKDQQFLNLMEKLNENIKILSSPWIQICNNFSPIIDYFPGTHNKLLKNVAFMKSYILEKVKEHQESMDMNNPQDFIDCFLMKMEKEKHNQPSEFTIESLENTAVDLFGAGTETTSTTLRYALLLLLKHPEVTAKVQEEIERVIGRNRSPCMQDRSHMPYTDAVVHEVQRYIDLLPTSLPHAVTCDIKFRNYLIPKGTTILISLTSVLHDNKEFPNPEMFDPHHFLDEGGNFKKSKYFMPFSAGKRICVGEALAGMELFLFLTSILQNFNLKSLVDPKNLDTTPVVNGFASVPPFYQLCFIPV
# CYP2C9 act: CYP2C9 (human) activation | P11712 | recombinant CYP2C9, luciferin-H conversion, luminescence; stronger effect = higher value; factor 1 = untreated enzyme, 0 = blocked | activation factor at 5 µM | 96,000 tested, 1.4% active | AID 1024;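 active means activation factor of 2 or more for CYP2C9 at a 5 µM dose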;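 further: 0 = sulfaphenazole-blocked wells and 1 = vehicle-only wells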
# Numbers without * were called inactive.
SMILES,CYP2C19 activ,CYP2C19 inh,PLAP act,CYP2C9 inhib,CYP2C9 act
CS(=O)(=O)N1CCC(C(=O)Nc2ccccc2)CC1,1,-2,0.8,-25,1.2
O=C(NCc1ccco1)c1ccccc1Br,1,2,0.9,-2,1
CCc1ccc(NCc2nc3ccccc3c(=O)[nH]2)cc1,0.5,48,1.1,19,0.8
CC(C)(C)NC(=O)CN(C(=O)CNC(=O)c1cccs1)c1ccc2c(c1)OCCO2,0.9,14,1,80*,0.2
O=C(/C(=C/O)N=Nc1ccccc1)c1ccncc1,0,96*,1,68*,0.3
Cc1cc(NC(=O)CCNS(=O)(=O)c2cc(Br)cnc2N)ccc1Br,0.7,30,0.8,41,0.6
COc1ccc(-c2nnc(SCc3c(C)noc3C)n2N)cc1OC,0.8,23,0.9,26,0.7
CCOC(=O)c1cccc(NC(=O)N[C@@H](C)C(=O)OC)c1,0.9,13,0.8,6,0.9
Cc1ccc2nc3c(cc(C#N)c(=N)n3CC3CCCO3)c(=O)n2c1 (configuration not stated),1,2,0.9,5,0.9
COc1cc(C2Nc3ccc4ncccc4c3C3=C2C(=O)CCC3)cc(OC)c1O (configuration not stated),0.6,40,1,83*,0.2
COc1cccc(N2CC(C(=O)NC3CCCCC3)CC2=O)c1 (configuration not stated),1,-3,1,-128,2.3*
Cn1c(SCc2ccccc2Cl)nc2ccccc21,0.3,73*,0.6,-28,1.3
CC1(C)Oc2ccc3ccc(=O)oc3c2/C(=C/NCCN/C=C2\C(=O)C(C)(C)Oc3ccc4ccc(=O)oc4c32)C1=O,0.8,20,1.2,1,1
CC12CCC(C(=O)NCCCn3ccnc3)(OC1=O)C2(C)C (configuration not stated),0.2,76*,1.2,32,0.7
CCCOc1ccc2c3c(c(=O)oc2c1OCCC)CCCC3,0.7,30,0.8,-17,1.2
CC(=O)c1sc(Nc2nc(C)cc(C)n2)nc1C,0.9,15,1.2,73*,0.3
CCn1cc(Br)c(C(=O)Nc2ccc(C(=O)OC(C)C)cc2)n1,0.3,75*,1.4,14,0.9
CCOC(=O)C1C(=O)N(C(=O)c2ccc(OC)cc2)CC1c1ccccc1 (configuration not stated),0.9,13,0.8,9,0.9
CCn1c(=O)cc(N2CCCCC2)[nH]c1=O,1.1,-9,1.1,-20,1.2
CCOC(=O)c1nn(-c2ccccc2C)c2nc(-c3ccc(Cl)cc3)c(C#N)c(=O)n12,0.8,21,1,25,0.8
Cn1c(=O)c2c(SCC(N)=O)nc(CC(C)(C)C)nc2n(C)c1=O,0.8,20,0.9,22,0.8
O=S(=O)(Nc1ccc(S(=O)(=O)Nc2nccs2)cc1)c1ccc2c(c1)OCCO2,1.1,-8,1,67*,0.3
O=C(OCC#CCSc1nnc(-c2ccccc2)o1)c1ccco1,0.1,88*,1.3,58*,0.4
CCOc1ccccc1NC(=O)c1cccc(NC(=O)CC(c2ccccc2)c2ccccc2)c1,0.3,71*,1.2,51*,0.5
Cc1cc(C)c(C(=O)CC2(O)C(=O)Nc3ccccc32)cc1C (configuration not stated),0.1,92*,0.8,28,0.7
SMILES,CYP2C19 activ,CYP2C19 inh,PLAP act,CYP2C9 inhib,CYP2C9 act
CCC(C)NC(=O)C1CCN(S(=O)(=O)c2cccs2)CC1 (configuration not stated),1,5,1.3,52*,0.5
O=C(CNC(=O)c1ccc(Oc2ccccc2)cc1)OC1CCCCC1=O (configuration not stated),0.9,11,1,12,0.9
COC(=O)c1ccc(CNC(=O)COc2ccccc2Br)o1,0.3,71*,1.1,2,1
CC(C)C(NC(=O)CNC(=O)OC(C)(C)C)C(=O)NCc1ccccc1 (configuration not stated),0.7,32,1.3,-7,1.1
O=C(Cn1cnc2c(oc3ccccc32)c1=O)N1CCN(c2ccccc2)CC1,1.2,-23,0.9,-18,1.2
COc1cc(CC(=O)Nc2ccc(S(=O)(=O)Nc3ncccn3)cc2)cc(OC)c1OC,1,3,1.5,12,0.9
COc1cc(NC(=O)Cn2nc(Cc3cccnc3)c3ccccc3c2=O)cc(OC)c1OC,0.5,54*,1.6,62*,0.4
COc1ccccc1NC(=S)NCCc1ccc(Cl)cc1,0.3,71*,0.8,19,0.8
CCCc1[nH]nc2c1C1(CCOC1C)C(C#N)=C(N)O2 (configuration not stated),0.8,20,0.9,7,0.9
